# Screening results deposited in PubChem BioAssay by several laboratories.
# BoNT A protease – BoNT/A light chain protease inhibitors, primary screen, biochemical, flow cytometry, MLPCN library; Botulinum neurotoxin type A light chain protease (Clostridium botulinum A str. ATCC 3502); multiplex microsphere protease substrate cleavage; inhibition, % at 10 µM; hit rate 0.17% among 360,000; note: plate controls were buffer without enzyme for full effect and enzyme alone for no effect
# MazEF act – activators of E. coli MazEF toxin-antitoxin RNase, primary screen, biochemical, fluorescence, uHTS; Endoribonuclease toxin MazF (Escherichia coli (strain K12)), P0AE70; FAM/BHQ RNA-DNA oligo cleavage fluorescence, 5 h; activation, % at 20 µM; hit rate 0.32% among 350,000; AID 504720, 2011; in the data active = activation above about 50%
# BoNT F protease – BoNT/F light chain protease inhibitors, primary screen, biochemical, flow cytometry, MLPCN library; inhibition, % at 10 µM; AID 588497, 2011; Multiplex microsphere protease cleavage assay; hit rate 0.22% among 360,000; in the data active = inhibition above about 35%, passing the limit was not always enough; inconclusive = no clear call, values can overlap the other calls; note: plate controls were buffer without enzyme for full effect and enzyme alone for no effect
# Anthrax LF prot – Bacillus anthracis LF protease inhibitors, primary screen, biochemical, multiplex microsphere, MLPCN library; inhibition, % at 10 µM; hit rate 0.12% among 360,000; AID 588501, 2011; multiplex microsphere protease cleavage assay; Lethal factor (Bacillus anthracis), P15917; note: plate controls were buffer without enzyme for full effect and enzyme alone for no effect
# Target sequence (P15917 whole entry, looked up): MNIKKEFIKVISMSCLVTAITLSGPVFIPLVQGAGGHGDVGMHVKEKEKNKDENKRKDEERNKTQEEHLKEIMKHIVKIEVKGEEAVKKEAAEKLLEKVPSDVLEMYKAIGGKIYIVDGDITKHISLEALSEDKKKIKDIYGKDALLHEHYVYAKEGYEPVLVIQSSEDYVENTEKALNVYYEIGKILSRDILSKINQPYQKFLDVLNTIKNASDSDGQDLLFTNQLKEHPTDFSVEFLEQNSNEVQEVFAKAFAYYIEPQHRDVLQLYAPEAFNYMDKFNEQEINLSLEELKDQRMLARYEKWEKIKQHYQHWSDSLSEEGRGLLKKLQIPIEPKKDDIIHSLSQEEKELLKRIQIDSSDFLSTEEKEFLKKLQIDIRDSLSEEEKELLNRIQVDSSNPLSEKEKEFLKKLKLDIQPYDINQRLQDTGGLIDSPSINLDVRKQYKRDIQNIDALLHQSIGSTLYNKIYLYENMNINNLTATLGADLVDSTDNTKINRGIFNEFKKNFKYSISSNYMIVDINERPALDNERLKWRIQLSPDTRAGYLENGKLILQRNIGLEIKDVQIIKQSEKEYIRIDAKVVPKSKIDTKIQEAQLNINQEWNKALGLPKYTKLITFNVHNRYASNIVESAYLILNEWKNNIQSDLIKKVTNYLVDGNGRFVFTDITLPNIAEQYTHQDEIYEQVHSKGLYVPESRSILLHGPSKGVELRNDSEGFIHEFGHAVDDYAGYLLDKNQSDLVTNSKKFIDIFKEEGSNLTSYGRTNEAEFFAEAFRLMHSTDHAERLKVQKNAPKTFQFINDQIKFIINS
# Bead autofluor – compound fluorescence in toxin protease inhibitor counterscreen; compound autofluorescence counterscreen, microsphere flow cytometry; active compounds read high; fluorescence intensity (concentration not given with the values); hit rate 3.1% among 360,000; in the data active = fluorescence intensity above about 16000; inconclusive = no clear call, values can overlap the other calls
# Numbers without * were called inactive; ? = inconclusive; . = no result shown. An excerpt weighted towards active compounds, which were near 3.7% of everything screened. Cut-off read from the data, not from the text of the source, unless noted: active = inhibition above about 30%; inconclusive = no clear call, values can overlap the other calls; inactive = below that.
SMILES,BoNT A protease,MazEF act,BoNT F protease,Anthrax LF prot,Bead autofluor
COC(=O)[C@H](CC(C)C)NC(=O)N1CCN(c2cccc(C(F)(F)F)c2)CC1,-1,-3,-1,-1,23638*
CC1CC(=O)c2cnc(Nc3cccc(C(F)(F)F)c3)nc2C1 (stereo unspecified),0,0,-7,-1,2888
Cc1cc(C)c(C#N)c(Nc2ccccc2)n1,-4,1,-6,0,21778*
O=C(NCc1cccnc1)c1ccc2sc([C@@H]3O[C@H](CO)[C@H](O)[C@H](O)[C@H]3O)nc2c1,0,.,-7,-6,2969
CC1(C)Oc2cc3oc(=O)ccc3c3c2C2C1CCC(C)(O3)C2O (stereo unspecified),0,.,-2,-3,5461
CC1CCN(S(=O)(=O)c2cccc(S(=O)(=O)N3CCOCC3)c2)CC1,0,2,-2,-1,16191*
O=S(=O)(Nc1ccc(S(=O)(=O)Nc2nccs2)cc1)c1ccc(Br)cc1,0,-11,-2,-4,5904
O=C(CN1C(=O)c2cccc3cccc1c23)NCc1ccc2c(c1)OCO2,?,-2,-2,-1,23642*
Cc1ccc[n+](CC2OCc3ccccc3CO2)c1,0,0,-5,0,1967
O=C(O)c1ccc(CNC(=O)c2ccc3c(c2)C(=O)N(Cc2cccnc2)C3=O)cc1,0,-4,-3,-4,4202
COc1nc(-c2ccccc2)cc(-c2ccc(OC)c(OC)c2)n1,0,19,-2,-1,19447*
CCCCNC(=O)C1c2ccccc2OCC(=O)N1CCc1ccc(OC)c(OC)c1 (stereo unspecified),0,.,-16,-1,5823
CCCCCC(=O)N1C[C@H](n2cc(C3CC3)nn2)[C@@H](O)C[C@@H]1c1ccccc1,0,6,-2,-4,2879
Cc1ccc(S(=O)(=O)NC(=O)CSc2nc3ccccc3s2)cc1,-1,2,-2,-1,16909*
Cc1c(C(=O)N2CCC(C)CC2)sc2ncn(CC(=O)N3CCC(C)CC3)c(=O)c12,1,-21,-3,-1,5907
COc1ccc(-n2cnnc2SCc2csc(-c3ccccc3)n2)cc1,?,-2,-1,-3,22341*
Nc1[nH]c(C(=O)c2ccccc2)c(-c2ccccc2Cl)c1C(=O)c1ccccc1,0,.,2,-5,5865
O=C(O)c1ccc(NC(=O)c2ccc3c(c2)C(=O)N(c2ccccc2)C3=O)cc1,0,-8,38*,0,3956
O=C(Nc1nc(COc2ccccc2)cs1)C12CC3CC(CC(C3)C1)C2,-6,0,-6,-2,24492*
CN(C)C(Cc1ccccc1)C(=O)c1ccc(-c2ccccc2)cc1 (stereo unspecified),?,-2,-6,-2,16369*
Cn1c(=O)n(Cc2ccccc2)c(=O)c2c1nc(NCC1CCCO1)n2Cc1ccccc1 (stereo unspecified),-1,0,-3,-4,24036*
COc1cccc(C(C)(O)c2nc(-c3cccc(NC(C)=O)c3)cs2)c1 (stereo unspecified),0,.,-6,2,3409
Cc1cc(OC(=O)CCCNC(=O)OC(C)(C)C)c2c3c(c(=O)oc2c1)CCC3,0,0,-1,-2,9254
O=c1[nH]cnc2c1C(c1ccccc1[N+](=O)[O-])c1c(nc[nH]c1=O)O2,3,7,3,-2,20743*
O=C(Nc1ccc2c(c1)OCCO2)c1ccccc1F,-1,2,-5,-2,4662
SMILES,BoNT A protease,MazEF act,BoNT F protease,Anthrax LF prot,Bead autofluor
Cc1nn(CCC(=O)NNC(=S)Nc2ccc(F)cc2)c(C)c1[N+](=O)[O-],1,-4,2,-2,22117*
CCOC(=O)CSc1cn2c(n1)CCC2,-4,-3,-5,-3,24514*
Cc1ccc(NC(=O)CN2CCCCCC2)c(Br)c1,-3,3,-4,-2,24257*
CCN1CCN(c2nc3c(c(=O)[nH]c(=O)n3C)n2CCCSc2ncccn2)CC1,0,54*,-13,-9,2506
CC(=O)NCCNc1nc(NCC2CC2)nc2cc(-c3ccccc3)sc12,1,.,-1,5,3924
O=C(/C=C/Nc1cccc(C(F)(F)F)c1)C(F)(F)F,?,-8,1,-1,20521*
O=C(NCCC1=CCCCC1)c1cc(COc2c(F)cccc2F)on1,-2,6,-5,1,5517
CCCCCCc1cc2cc(-c3nnc(-c4ccccc4O)o3)c(=O)oc2cc1O,3,-113,11,3,8438
Cc1ccc(N2CCC3CC2c2cc(-c4ccc(C(F)(F)F)cc4)ccc23)cc1 (stereo unspecified),-1,-43,-8,-4,3785
CN(C)CCNC(=O)Nc1ccc(Cl)c(Cl)c1,-2,2,-1,-1,24214*
Cc1cc(C)nc(Sc2ncnc3c2oc2ccccc23)n1,2,1,3,0,21474*
c1ccc(Cc2nnc3sc(Nc4ccccc4)nn23)cc1,?,9,-3,0,16579*
COc1ccc(S(=O)(=O)N2CCCCCC2)cc1,0,0,1,-2,22702*
O=C(Nc1cccc(F)c1)c1cccc(S(=O)(=O)N2CCOCC2)c1,-2,-5,-3,-6,24090*
Cc1ccc2nc(-c3ccc(F)cc3)c(CC3CCCCC3)n2c1,1,.,11,6,6669
CCn1cc([N+](=O)[O-])c(C(=O)N2CCOCC2)n1,-1,3,-7,-2,2353
N#C/C(=C/c1ccc(C(=O)O)cc1)C(=O)NCc1ccccc1,?,3,-9,-2,17589*
Cn1c(CCNC(=O)c2ccco2)nc2cc(NS(=O)(=O)c3ccc(Cl)cc3)ccc21,-6,2,-6,-2,21550*
CCn1c(COc2ccccc2)nnc1SCC(=O)Nc1cc(C)ccc1OC,0,-11,-12,-2,10154
COc1ccc(N(CC(=O)NCc2ccco2)S(=O)(=O)c2ccc(OC)c(OC)c2)cc1,?,0,5,-3,22427*
